Test results from PubChem BioAssay AID1159580 (chemical genetic matrix, 2015).
Values joined by “and” are separate entries in the source; they are usually repeats but may differ in a detail not shown here. Equal entries are not always repeated. The campaign covered roughly 5,500 compounds. About 2,000 (36%) were called active. Not shown: some 18% with an inconclusive outcome. Cut-off read from the data, not from the text of the source: active = normalized growth mostly below about 0.91 (no sharp cut-off); inconclusive = no clear call, values can overlap the other calls; inactive = mostly above about 0.92. This is one part of the list.

Test: chemical genetic growth profiling, strain panel (AID 1159580);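 note: tested at 20 µM; growth read once vehicle control cultures reached saturation at 30 °C; 1 = growth at the plate median or of vehicle wells; lower values mean less growth of the strain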
Settings: growth OD

Measured: normalized growth

COC(=O)C1=CCCN(C)C1
inactive: S. cerevisiae deletion strains, locus YKL068W, stronger effect = lower value 0.996 | S. cerevisiae deletion strains, locus YKL085W, strain MDH1 (second series), stronger effect = lower value 0.997 | S. cerevisiae deletion strains, locus YKL085W, strain MDH1, stronger effect = lower value 0.997 | S. cerevisiae deletion strains, locus YKL160W, strain elf1, stronger effect = lower value 1.03 | S. cerevisiae deletion strains, locus YKL190W, strain CNB1, stronger effect = lower value 1 | S. cerevisiae deletion strains, locus YKR001C, strain vps1, stronger effect = lower value 1.01 | S. cerevisiae deletion strains, locus YKR026C, strain gcn3, stronger effect = lower value 1.01 | S. cerevisiae deletion strains, locus YKR091W, strain srl3, stronger effect = lower value 1.01 | S. cerevisiae deletion strains, locus YLL001W, strain dnm1, stronger effect = lower value 0.989 | S. cerevisiae deletion strains, locus YLL026W, stronger effect = lower value 1.02 | S. cerevisiae deletion strains, locus YLL041C, strain sdh2, stronger effect = lower value 0.991 | S. cerevisiae deletion strains, locus YLR027C, strain aat2, stronger effect = lower value 1 | S. cerevisiae deletion strains, locus YLR039C, strain RIC1, stronger effect = lower value 0.983 | S. cerevisiae deletion strains, locus YLR058C, strain SHM2, stronger effect = lower value 0.973 | S. cerevisiae deletion strains, locus YLR102C, strain apc9, stronger effect = lower value 1 | S. cerevisiae deletion strains, locus YLR113W, strain HOG1, stronger effect = lower value 0.994 | S. cerevisiae deletion strains, locus YLR221C, strain rsa3, stronger effect = lower value 0.992 | S. cerevisiae deletion strains, locus YLR258W, strain gsy2, stronger effect = lower value 1.01 | S. cerevisiae deletion strains, locus YLR262C, strain YPT6 (second series), stronger effect = lower value 0.986 | S. cerevisiae deletion strains, locus YLR262C, strain YPT6, stronger effect = lower value 0.953 | S. cerevisiae deletion strains, locus YLR268W, strain sec22, stronger effect = lower value 1 | S. cerevisiae deletion strains, locus YLR320W, strain mms22, stronger effect = lower value 0.961 | S. cerevisiae deletion strains, locus YLR330W, strain CHS5, stronger effect = lower value 0.991 | S. cerevisiae deletion strains, locus YLR342W, strain FKS1 (second series), stronger effect = lower value 1.01 | S. cerevisiae deletion strains, locus YLR342W, strain FKS1, stronger effect = lower value 0.995 | S. cerevisiae deletion strains, locus YLR357W, strain rsc2, stronger effect = lower value 1.01 | S. cerevisiae deletion strains, locus YLR370C, strain arc18, stronger effect = lower value 1 | S. cerevisiae deletion strains, locus YLR371W, strain rom2, stronger effect = lower value 0.999 | S. cerevisiae deletion strains, locus YLR384C, strain iki3, stronger effect = lower value 1.02 | S. cerevisiae deletion strains, locus YLR418C, strain cdc73, stronger effect = lower value 1.02 | S. cerevisiae deletion strains, locus YML016C, strain PPZ1, stronger effect = lower value 0.987 | S. cerevisiae deletion strains, locus YML032C, strain rad52, stronger effect = lower value 0.983 | S. cerevisiae deletion strains, locus YML120C, strain ndi1, stronger effect = lower value 1 | S. cerevisiae deletion strains, locus YML124C, strain tub3, stronger effect = lower value 0.994 | S. cerevisiae deletion strains, locus YMR058W, strain fet3, stronger effect = lower value 1.03 | S. cerevisiae deletion strains, locus YMR078C, strain ctf18, stronger effect = lower value 0.996 | S. cerevisiae deletion strains, locus YMR125W, strain sto1, stronger effect = lower value 1.02 | S. cerevisiae deletion strains, locus YMR129W, stronger effect = lower value 1 | S. cerevisiae deletion strains, locus YMR205C, strain PFK2, stronger effect = lower value 0.955 | S. cerevisiae deletion strains, locus YMR223W, strain ubp8, stronger effect = lower value 0.981 | S. cerevisiae deletion strains, locus YMR231W, strain pep5, stronger effect = lower value 1.01 | S. cerevisiae deletion strains, locus YMR263W, strain SAP30, stronger effect = lower value 0.984 | S. cerevisiae deletion strains, locus YMR307W, strain GAS1, stronger effect = lower value 1.01 and 0.99 | S. cerevisiae deletion strains, locus YNL067W, strain RPL9B, stronger effect = lower value 0.979 | S. cerevisiae deletion strains, locus YNL071W, strain lat1, stronger effect = lower value 1.01 | S. cerevisiae deletion strains, locus YNL128W, strain TEP1, stronger effect = lower value 0.986 | S. cerevisiae deletion strains, locus YNL153C, strain GIM3, stronger effect = lower value 0.983 | S. cerevisiae deletion strains, locus YNL175C, strain NOP13, stronger effect = lower value 1.04 | S. cerevisiae deletion strains, locus YNL183C, strain NPR1, stronger effect = lower value 0.953 | S. cerevisiae deletion strains, locus YNL197C, strain WHI3, stronger effect = lower value 1 | S. cerevisiae deletion strains, locus YNL209W, strain ssb2, stronger effect = lower value 1 | S. cerevisiae deletion strains, locus YNL224C, strain SQS1, stronger effect = lower value 1 | S. cerevisiae deletion strains, locus YNL233W, strain BNI4, stronger effect = lower value 0.99 | S. cerevisiae deletion strains, locus YNL248C, strain rpa49, stronger effect = lower value 1.02 | S. cerevisiae deletion strains, locus YNL250W, strain rad50, stronger effect = lower value 0.993 | S. cerevisiae deletion strains, locus YNL271C, strain bni1, stronger effect = lower value 0.995 | S. cerevisiae deletion strains, locus YNL298W, strain CLA4, stronger effect = lower value 1 | S. cerevisiae deletion strains, locus YNL307C, strain MCK1, stronger effect = lower value 0.996 | S. cerevisiae deletion strains, locus YNL322C, strain KRE1 (second series), stronger effect = lower value 1.03 | S. cerevisiae deletion strains, locus YNL322C, strain KRE1, stronger effect = lower value 0.985 | S. cerevisiae deletion strains, locus YNR049C, strain mso1, stronger effect = lower value 0.995 | S. cerevisiae deletion strains, locus YNR052C, strain pop2, stronger effect = lower value 0.995 | S. cerevisiae deletion strains, locus YOL006C, strain TOP1, stronger effect = lower value 0.981 | S. cerevisiae deletion strains, locus YOL012C, strain htz1 0.9 | S. cerevisiae deletion strains, locus YOL147C, strain pex11, stronger effect = lower value 0.992 | S. cerevisiae deletion strains, locus YOR001W, strain rrp6, stronger effect = lower value 0.971 | S. cerevisiae deletion strains, locus YOR061W, strain CKA2, stronger effect = lower value 0.968 | S. cerevisiae deletion strains, locus YOR069W, strain VPS5, stronger effect = lower value 0.997 | S. cerevisiae deletion strains, locus YOR070C, strain gyp1, stronger effect = lower value 1.01 | S. cerevisiae deletion strains, locus YOR080W, strain dia2, stronger effect = lower value 1 | S. cerevisiae deletion strains, locus YOR083W, strain WHI5 (second series), stronger effect = lower value 1.02 | S. cerevisiae deletion strains, locus YOR083W, strain WHI5, stronger effect = lower value 1.01 | S. cerevisiae deletion strains, locus YOR106W, strain vam3, stronger effect = lower value 1.04 | S. cerevisiae deletion strains, locus YOR136W, strain idh2, stronger effect = lower value 1 | S. cerevisiae deletion strains, locus YOR144C, strain elg1, stronger effect = lower value 0.997 | S. cerevisiae deletion strains, locus YOR184W, strain ser1, stronger effect = lower value 0.989 | S. cerevisiae deletion strains, locus YOR231W, strain MKK1, stronger effect = lower value 0.994 | S. cerevisiae deletion strains, locus YOR265W, strain rbl2, stronger effect = lower value 1 | S. cerevisiae deletion strains, locus YOR270C, strain vph1, stronger effect = lower value 1.01 | S. cerevisiae deletion strains, locus YOR290C, strain snf2, stronger effect = lower value 1.02 | S. cerevisiae deletion strains, locus YOR316C, strain cot1, stronger effect = lower value 0.993 | S. cerevisiae deletion strains, locus YPL051W, strain arl3, stronger effect = lower value 1.03 | S. cerevisiae deletion strains, locus YPL055C, strain LGE1, stronger effect = lower value 0.977 and 1.03 | S. cerevisiae deletion strains, locus YPL078C, strain atp4, stronger effect = lower value 1.03 | S. cerevisiae deletion strains, locus YPL106C, strain sse1, stronger effect = lower value 1.04 | S. cerevisiae deletion strains, locus YPL240C, strain hsp82, stronger effect = lower value 1 | S. cerevisiae deletion strains, locus YPL241C, strain CIN2, stronger effect = lower value 0.994 | S. cerevisiae deletion strains, locus YPL256C, strain CLN2, stronger effect = lower value 1 | S. cerevisiae deletion strains, locus YPR119W, strain clb2, stronger effect = lower value 0.991 | S. cerevisiae deletion strains, locus YPR141C, strain kar3, stronger effect = lower value 0.99 | S. cerevisiae deletion strains, locus YPR163C, strain tif3, stronger effect = lower value 0.999 | S. cerevisiae deletion strains, locus YPR167C, strain met16, stronger effect = lower value 1 | S. cerevisiae deletion strains, strain wtn01, stronger effect = lower value 0.994 | S. cerevisiae strains, strain wild type, stronger effect = lower value 0.993
